High-throughput results: PubChem BioAssay, National Center for Advancing Translational Sciences (NCATS)
Cruzain inh noDet – qHTS Assay for Promiscuous and Specific Inhibitors of Cruzain (without detergent) | Cruzipain (Trypanosoma cruzi), P25779 | purified cruzain, Z-FR-AMC fluorescence, no detergent | hit rate 2.3% among 200,000 | Potency, µM, most hits filed as inhibitors; also: nearly all actives have a fitted effect of over 40% in size
Target sequence (P25779 123-467 limits assumed): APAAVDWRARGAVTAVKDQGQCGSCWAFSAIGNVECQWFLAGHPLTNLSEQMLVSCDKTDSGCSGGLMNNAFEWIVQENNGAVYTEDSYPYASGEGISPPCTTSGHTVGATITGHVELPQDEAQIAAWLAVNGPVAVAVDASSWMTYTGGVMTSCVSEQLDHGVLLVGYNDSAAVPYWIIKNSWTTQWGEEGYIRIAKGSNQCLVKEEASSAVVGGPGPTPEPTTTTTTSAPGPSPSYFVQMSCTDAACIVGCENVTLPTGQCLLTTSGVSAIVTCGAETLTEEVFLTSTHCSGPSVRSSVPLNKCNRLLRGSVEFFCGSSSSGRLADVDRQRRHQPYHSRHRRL
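Detergent-free condition (0.00005% Triton X-100) in acetate buffer pH 5.5 with DTT. 1.5 nM enzyme and compound were pre-mixed 15 min, then 2 uM Z-FR-AMC substrate added; reaction progress from fluorescence change between first and third reads (60 s).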
Cruzain Triton – qHTS Assay for Promiscuous and Specific Inhibitors of Cruzain (with detergent). Cruzipain (Trypanosoma cruzi), P25779. purified cruzain, Z-FR-AMC fluorescence, 0.01% Triton. hit rate 0.43% among 200,000. Potency, µM, usual class: inhibitors; also: nearly all actives have a fitted effect of over 40% in size
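Sodium acetate buffer (100 mM, pH 5.5) containing 5 mM DTT and 0.01% Triton X-100 hosted 1.5 nM cruzain and test compound for 15 min at room temperature. Cleavage of 2 uM Z-FR-AMC was then tracked by fluorescence.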
A number is an active result; – = inactive; ? = inconclusive; ! = not confirmed by another sample. Shown are actives, neighbours in structure and some others; about 2.5% of the full set was active somewhere. Calls follow the shape of the dose curve; as a rule, active = well fitted curve in the direction sought with a large enough effect; inconclusive = small, poorly fitted or top-dose-only effect, or another doubt; inactive = no such curve, though single readings can be large; an effect the other way counts as inactive or inconclusive.

SMILES | Cruzain inh noDet | Cruzain Triton
CSc1nn(Cc2ccc(F)cc2)c(N)c1S(=O)(=O)c1ccc(Cl)cc1 | – | –
O=C(Nc1cccc(-c2nc3cccnc3s2)c1)C1c2ccccc2Oc2ccccc21 | 20µM | –
Cc1cc(/C=C(\C#N)C(=O)NCCc2c[nH]c3ccccc23)c(C)n1C | – | –
CC(=O)Nc1ccc(NC(=O)C(Cc2ccccc2)NS(=O)(=O)c2ccc3c(c2)oc(=O)n3C)cc1 (configuration not stated) | ? | –
C=C(C)Cn1c(SCC(=O)N/N=C/c2c(O)ccc3ccccc23)nc2ccccc2c1=O | 16µM | –
O=C(Nc1ccc(CN2CCOCC2)cc1)c1ccc(-c2cc(Cl)ccc2Cl)o1 | 25µM | –
Clc1ccc(-c2nnc(-c3ccc(Br)cc3)c(N3CCSCC3)n2)cc1 | 20µM | –
O=C1c2cccc3cccc(c23)C(=O)N1OS(=O)(=O)c1ccccc1 | – | –
COc1ccc(NC(=O)CSc2nnc(N)s2)cc1 | – | –
C=CCn1c(SCC(=O)Nc2ccccc2)nc2scc(-c3cccs3)c2c1=O | 25.1µM | –
O=C(CSc1nnc2scc(-c3ccccc3)n12)N1CCN(Cc2ccccc2)CC1 | – | –
CCCc1[nH]nc2c1C(c1cc(OC)cc(OC)c1)C(C#N)=C(N)O2 (configuration not stated) | – | –
Cc1ccccc1OCC(=O)OCc1cc(=O)n2nc(C3CCCCC3)sc2n1 | ? | –
CC(C)(C)n1ncc2c(=O)n(CC(=O)NCCc3ccccc3)cnc21 | – | –
Cc1ccc(NC(=O)CN2C(=O)CCc3cc(S(=O)(=O)N4CCCCC4)ccc32)cc1N(C)C | – | –
O=c1[nH]c(CN2CCN(c3ccccc3)CC2)nc2scc(-c3ccccc3)c12 | ? | –
CS(=O)(=O)N1CCN(c2ccccc2NC(=O)c2ccc(-c3ccc(Br)cc3)o2)CC1 | 25.1µM | –
COc1ccc2cc(C(=O)N/N=C/c3sc4ccccc4c3O)ccc2c1 | ? | 28µM
O=C(Nc1cccc(Cl)c1N1CCCCC1)c1ccc2c(c1)OCCO2 | – | –
COc1cc(NC(=O)CCc2c(C)nc3c4c(C)cc(C)nc4nn3c2C)cc(OC)c1 | ? | –
Nc1nnnn1/N=C/c1ccccc1OCc1ccc(Cl)cc1Cl | 16µM | 14µM
O=C(CSc1nc2ccccc2[nH]1)Nc1ccc(F)c(F)c1 | 25µM | –
Cc1cc2ccc(OC(=O)c3ccc(N=C(N)N)cc3)cc2oc1=O | – | –
CCc1nnc(NC(=O)CCc2ccc(C)o2)s1 | – | –
COc1ccc(COc2cc(-c3cccc(OC)c3)nc3ccc(NC(=O)c4cccnc4)cc23)cc1 | – | –
SMILES | Cruzain inh noDet | Cruzain Triton
CCOC(=O)/C(=C\C=C\c1ccccc1)NC(=O)c1ccccc1 | – | –
CCOP(=O)(OCC)C(NC(=O)c1ccc(Cl)cc1)=C(Cl)Cl | – | –
Cc1ccccc1CNC(=O)c1ccc(NC(=O)c2nsc3ccccc23)cc1 | ? | –
CCOc1ccc(-c2nnc(SCC(=O)Nc3ccc(C)cc3C)o2)cc1 | – | –
CC1=C(/C=C/C(C)=C/C=C/C(C)=C/C(=O)Nc2ccc(O)cc2)C(C)(C)CCC1 | 16µM! | –
COc1cc(-c2nn3c(-c4ccccc4)nnc3s2)cc(OC)c1OC | ? | –
O=C(Nc1cccc(-c2nc3ccccc3o2)c1)c1ccc(-c2ccc(Br)cc2)o1 | ? | –
Cc1sc2ncn(CC(=O)N(C)c3cccc(C(F)(F)F)c3)c(=O)c2c1S(=O)(=O)N1CCN(c2ncccn2)CC1 | ? | –
Cc1ccc(C(=O)NC(=C(Cl)Cl)S(=O)(=O)c2ccc(C)cc2)cc1 | – | –
Cn1c(C(=O)NCc2ccc3c(c2)OCO3)cc2sccc21 | – | –
CC1=C(C(=O)O)N2C(=O)[C@@H](NC(=O)[C@@H](N)c3ccccc3)[C@@H]2SC1 | – | –
Cc1ccc(S(=O)(=O)Nc2ccc(-c3nc4cc(NS(=O)(=O)c5ccc(C)cc5)ccc4o3)cc2)cc1 | 7.94µM | –
O=C(NC1CCCCC1)N1CCC(c2nc3ccccc3[nH]2)CC1 | – | –
O=C(CC1(O)C(=O)N(CCc2ccccc2)c2ccc(Br)cc21)c1ccccc1O (configuration not stated) | – | –
Cc1ccc(C(=O)Nc2ccc(OCc3ccccc3)cc2)cc1[N+](=O)[O-] | 13µM | –
Cc1ccc2nc(/C(C#N)=C/c3ccc(-c4cccc(Cl)c4)o3)[nH]c2c1 | 13µM | ?
CC(NC(=O)Cn1ccc2cc(S(=O)(=O)N3CCCCCC3)ccc21)c1ccccc1 (configuration not stated) | – | –
Cc1ccc(N2C(=O)C(Cl)=C(N3CCN(C)CC3)C2=O)c(C)c1 | ? | –
CCOC(=O)c1ccc(NC(=O)CSc2nccn2Cc2ccc(OC)cc2)cc1 | – | –
COc1ccccc1CNC(=O)CN1C(=O)COc2ccc(S(=O)(=O)N3CCC(C)CC3)cc21 | – | –
Cc1oc(C)c2c(=O)cc(-c3ccc4c(c3)OCO4)cc(OC(=O)c3cccc(Br)c3)c12 | 25.1µM | –
CC1=C(C(=O)Nc2cccnc2)C(c2ccc(F)cc2)n2nc(SCc3ccccc3)nc2N1 (configuration not stated) | – | –
C=CCOC(=O)/C(=C\C=C\c1ccccc1)NC(=O)c1ccccc1 | ? | 14.1µM
COc1ccc(-c2cc(C(=O)Nc3sc4c(c3C(N)=O)CCC(C)C4)no2)cc1 (configuration not stated) | – | –
COc1ccc(CCNC(=O)c2ccc3c(c2)N(Cc2ccccc2C)C(=O)c2ccccc2S3)cc1OC | – | –
SMILES | Cruzain inh noDet | Cruzain Triton
O=C(CSc1ncc2c(n1)-c1ccccc1N(Cc1ccc(F)cc1)S2(=O)=O)c1ccc(Cl)cc1 | 25µM | –
c1ccc(SCCSc2ccccc2)cc1 | – | –
CN(C)CCn1c2c(c(SCC(=O)Nc3ccc(F)cc3F)nc1=O)CCC2 | – | –
COC(=O)N/N=C/c1ccc(-c2cccc(Cl)c2)o1 | – | –
COc1ccccc1[C@@H]1C(c2cccc(C)c2)=NN(c2ccccc2)[C@H]1C(=O)N1CCOC1=O | 15.8µM | –
O=C(CSc1ccc2ccccc2c1)Nc1nc2ccccc2[nH]1 | 16µM | –
Cc1cc2oc(=O)cc(-c3ccccc3)c2c(C)c1-c1ccc(N(C)C)cc1 | 14µM | –
Cc1ccc(-c2nn(-c3ccccc3)cc2C(=O)OCC(=O)Nc2ncc(Cl)cc2Cl)cc1 | 32µM | –
COc1ccc(NC(=O)Cn2c(=O)n(Cc3ccco3)c(=O)c3sc4ccccc4c32)c(OC)c1 | – | –
CC(C)(C)NC(=O)C1CCN(c2nc3ccccc3nc2C(F)(F)F)CC1 | – | –
COc1ccc2nc(N/C(N)=N/C(=S)Nc3cccc(C)c3)nc(C)c2c1 | ? | –
c1cc2c(cc1C(N1CCNCC1)N1CCNCC1)OCO2 | – | –
Cc1ccc(/C=N/c2sc3c(c2C#N)CCC3)s1 | – | –
COc1ccc(C(=O)NCCc2nc3ccccc3[nH]2)cc1 | – | 13µM
Cc1ccc2nc(SCC(=O)c3ccc4c(c3)OCO4)[nH]c2c1 | ? | –
CCc1nnc(N/N=C/c2c(Cl)cccc2Cl)n1N | – | –
COC(=O)c1c(NC(=O)c2c(-c3ccccc3Cl)noc2C)sc2c1CCC2 | 13µM | –
CN(C)c1ncc2nc(-c3cc(F)cc(F)c3)c(=O)n(C)c2n1 | 20µM | –
CCCCC[CH2][Hg][S]C1=C2N=CNC2NC(N)=N1 (configuration not stated) | – | –
